Source: the supplement of paper PMC7411054
Where a name gives a salt, the structure may show the parent alone.

Key:
Assay in all cases: phenotypically active (imaging signature differs from DMSO and reproducible) at any of 0.3-9 uM (binary (1 = active, 0 = inactive)); higher = active
Conditions in all cases: treatment time: 24 h
[1] = tested on: A549-ACTB-RAB5A
In short: (§1)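 Two criteria together defined phenotypic activity: deviation and reproducibility. Deviation meant ≥3 of 4 wells beyond the 95th percentile of Euclidean distances in solvent control wells, and reproducibility meant a median replicate Pearson correlation above the 95th percentile of non-replicates. Wells had been treated for 24 h at 0.3, 1, 3 or 9 µM in fifteen gene-edited A549, HepG2 and WPMY1 reporter lines before live imaging.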

[2] = tested on: A549-CANX-COX4
In short: as §1

[3] = tested on: A549-GM130-SQSTM1
In short: as §1

[4] = tested on: A549-TP53BP1-CLTA
In short: as §1

[5] = tested on: A549-TUBA1B-RELA
In short: as §1

[6] = tested on: HepG2-ACTB-RAB5A
In short: as §1

[7] = tested on: HepG2-CANX-COX4
In short: as §1

[8] = tested on: HepG2-GM130-SQSTM1
In short: as §1

[9] = tested on: HepG2-TP53BP1-CLTA
In short: as §1

[10] = tested on: HepG2-TUBA1B-RELA
In short: as §1

[11] = tested on: WPMY1-ACTB-RAB5A
In short: as §1

[12] = tested on: WPMY1-CANX-COX4
In short: as §1

[13] = tested on: WPMY1-GM130-SQSTM1
In short: as §1

[14] = tested on: WPMY1-TP53BP1-CLTA
In short: as §1

[15] = tested on: WPMY1-TUBA1B-RELA
In short: as §1

Measured: phenotypically active

CC(C)[N+](C)(CCOC(=O)C1c2ccccc2Oc2ccccc21)C(C)C [propantheline]
inactive: [1] 0 | [2] 0 | [3] 0 | [4] 0 | [5] 0 | [6] 0 | [7] 0 | [8] 0 | [9] 0 | [10] 0 | [11] 0 | [12] 0 | [13] 0 | [14] 0 | [15] 0

C[C@@H]1O[C@@H](O[C@H]2[C@H](Oc3cc(O)c4c(c3)O[C@H](c3ccc(O)cc3)CC4=O)O[C@H](CO)[C@@H](O)[C@@H]2O)[C@H](O)[C@H](O)[C@H]1O [Naringin hydrate]
inactive: [1] 0 | [2] 0 | [3] 0 | [4] 0 | [5] 0 | [6] 0 | [7] 0 | [8] 0 | [9] 0 | [10] 0 | [11] 0 | [12] 0 | [13] 0 | [14] 0 | [15] 0

CN1CC[C@]23c4ccccc4N[C@H]1[C@]21CCN(C)[C@H]3Nc2ccccc21 [Calycanthine]
inactive: [1] 0 | [2] 0 | [3] 0 | [4] 0 | [5] 0 | [6] 0 | [7] 0 | [8] 0 | [9] 0 | [10] 0 | [11] 0 | [12] 0 | [13] 0 | [14] 0 | [15] 0

COCC(=O)N[C@@H](Cc1ccc(-c2cc(Cl)cc(Cl)c2)cc1)[C@H](O)[C@@H](O)C(=O)O
inactive: [1] 0 | [2] 0 | [3] 0 | [4] 0 | [5] 0 | [6] 0 | [7] 0 | [8] 0 | [9] 0 | [10] 0 | [11] 0 | [12] 0 | [13] 0 | [14] 0 | [15] 0

CC(C(=O)O)c1ccc(C(=O)c2cccs2)cc1 (stereo not given) [suprofen]
inactive: [1] 0 | [2] 0 | [3] 0 | [4] 0 | [5] 0 | [6] 0 | [7] 0 | [8] 0 | [9] 0 | [10] 0 | [11] 0 | [12] 0 | [13] 0 | [14] 0 | [15] 0

NCCC(=O)NCCc1c[nH]cn1 [Carcinine]
inactive: [1] 0 | [2] 0 | [3] 0 | [4] 0 | [5] 0 | [6] 0 | [7] 0 | [8] 0 | [9] 0 | [10] 0 | [11] 0 | [12] 0 | [13] 0 | [14] 0 | [15] 0

Cn1c(=O)c2[nH]cnc2n(C)c1=O [Aminophylline]
inactive: [1] 0 | [2] 0 | [3] 0 | [4] 0 | [5] 0 | [6] 0 | [7] 0 | [8] 0 | [9] 0 | [10] 0 | [11] 0 | [12] 0 | [13] 0 | [14] 0 | [15] 0

C=C(C)[C@@H]1CC[C@]2(C(=O)O)CC[C@]3(C)[C@H](CC[C@@H]4[C@@]5(C)CC[C@H](O)C(C)(C)[C@@H]5CC[C@]43C)[C@@H]12 [betulinic-acid]
inactive: [1] 0 | [2] 0 | [3] 0 | [4] 0 | [5] 0 | [6] 0 | [7] 0 | [8] 0 | [9] 0 | [10] 0 | [11] 0 | [12] 0 | [13] 0 | [14] 0 | [15] 0

NC(=O)OCC(COC(N)=O)c1ccccc1 [felbamate]
inactive: [1] 0 | [2] 0 | [3] 0 | [4] 0 | [5] 0 | [6] 0 | [7] 0 | [8] 0 | [9] 0 | [10] 0 | [11] 0 | [12] 0 | [13] 0 | [14] 0 | [15] 0

O=C1NCCCC1C(=O)NCCc1c[nH]c2ccc(O)cc12 (stereo not given)
inactive: [1] 0 | [2] 0 | [3] 0 | [4] 0 | [5] 0 | [6] 0 | [7] 0 | [8] 0 | [9] 0 | [10] 0 | [11] 0 | [12] 0 | [13] 0 | [14] 0 | [15] 0

CO[C@H]1C=CO[C@@]2(C)Oc3c(C)c(O)c4c(O)c(c5c(nc6cc(C)ccn65)c4c3C2=O)NC(=O)C(C)=CC=C[C@H](C)[C@H](O)[C@@H](C)[C@@H](O)[C@@H](C)[C@H](OC(C)=O)[C@@H]1C [Rifaximin]
inactive: [1] 0 | [2] 0 | [3] 0 | [4] 0 | [5] 0 | [6] 0 | [7] 0 | [8] 0 | [9] 0 | [10] 0 | [11] 0 | [12] 0 | [13] 0 | [14] 0 | [15] 0

CCCCCCC(=O)OC1CC(C)(C)NC(C)(C)C1 [TMPH hydrochloride]
inactive: [1] 0 | [2] 0 | [3] 0 | [4] 0 | [5] 0 | [6] 0 | [7] 0 | [8] 0 | [9] 0 | [10] 0 | [11] 0 | [12] 0 | [13] 0 | [14] 0 | [15] 0
